# Assay results as given in PubChem BioAssay (NCI).
# This is part of a sample that, as a whole, favours compounds with a hit. Of some 79,000 tested, about 15% had one in any assay. Values without a mark were called inactive. Active and inactive are the calls of the source. Cut-off read from the data, not from the text of the source: active = growth inhibition above about 70%; inactive = the rest.
# Test: NCI Yeast Anticancer Drug Screen. Data for the sgs1 strain (AID 173);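 note: 0% = growth of vehicle-only control cultures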
# Details: S. cerevisiae sgs1 mutant, stronger effect = higher value
# Procedure: Growth inhibition of yeast strains with defined genetic alterations is measured as a screen for potential anti-cancer activity. Selected strains with alterations in DNA damage repair or cell cycle control were exposed to compounds and growth inhibition was measured relative to vehicle treated controls. The strain used in this assay is sgs1
Compound,growth inhibition (at 1.2 µM) [%],growth inhibition (at 3.7 µM) [%],growth inhibition (at 11.0 µM),growth inhibition (at 33.0 µM),growth inhibition (at 100.0 µM)
O=[N+]([O-])c1cc[n+]([O-])c(Cl)c1,8,10,34%,100% (active),100% (active)
Cc1ccc(NC(Nc2ccc(C)cc2C)=C(C(Cl)=C(Cl)Cl)[N+](=O)[O-])c(C)c1,1,11,70% (active),99% (active),93% (active)
O=C1NC(c2cccc(OCc3ccccc3)c2)Nc2ccccc21 (stereo not given),2,0,-7%,-6%,-14%
COc1ccc(N=c2cc(-c3ccccc3)oc3ccccc23)cc1,-1,1,-2%,-3%,-4%
N#Cc1nc(Nc2ccc(Cl)cc2)sc1N,-20,-13,-2%,-1%,40%
CCCCS(=O)(=O)Nc1ccc(Nc2c3ccccc3nc3ccccc23)c(OC)c1,1,3,20%,79% (active),97% (active)
CCN(CC)CCNc1ccc(C)c2sc3ccc(O)cc3c(=O)c12,23,32,43%,97% (active),99% (active)
CCC[CH2][Ge]([CH2]CCC)([CH2]CCC)[O]C(=O)C(O)c1ccccc1 (stereo not given),-1,-1,28%,91% (active),99% (active)
